FECH inh = inhibitors of human ferrochelatase, primary screen, biochemical, purified FECH, Ni-mesoporphyrin absorbance; calls only at 10 µM (by protocol); Ferrochelatase, mitochondrial (Homo sapiens), P22830; Ni-mesoporphyrin absorbance 550 nm; 20,000 tested, 3.3% active;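 active = enzyme reaction rate more than 3 SD below the solvent-only control wells on the same plate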;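 also: lower slope than DMSO wells means FECH inhibition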
Target sequence (P22830 whole entry, looked up): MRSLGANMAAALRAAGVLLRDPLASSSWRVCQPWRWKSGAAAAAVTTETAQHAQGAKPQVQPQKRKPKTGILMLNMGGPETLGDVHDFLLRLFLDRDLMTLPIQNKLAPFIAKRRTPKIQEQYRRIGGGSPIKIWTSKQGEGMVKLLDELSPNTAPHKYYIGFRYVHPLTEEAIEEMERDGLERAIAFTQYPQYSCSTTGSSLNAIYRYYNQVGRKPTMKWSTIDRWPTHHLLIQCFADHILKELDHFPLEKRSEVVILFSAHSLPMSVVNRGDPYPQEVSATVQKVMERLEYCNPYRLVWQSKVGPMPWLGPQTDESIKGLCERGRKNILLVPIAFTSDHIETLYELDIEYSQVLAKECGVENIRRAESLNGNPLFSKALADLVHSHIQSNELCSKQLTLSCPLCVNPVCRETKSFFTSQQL
* = called active by the depositor; i = inactive; + = active, no number. Shown is part of a subset that was picked to be rich in hits.

SMILES	FECH inh
O=C(CCN1CCCCO1)NC[C@@H]1C[C@@H]2C=C[C@H]1C21CC1	i
Cc1ccc(NCc2nc3nc(C)c(Cc4ccc(Cl)cc4)c(=O)n3[nH]2)cc1	i
CC(c1ccc(-c2ccc3nc(CO)[nH]c3c2)cc1)N1CCCCC1 (stereo not given)	i
CN1CC2(CCN(C(=O)C3c4ccccc4-c4ccccc43)C2)OC1=O (stereo not given)	i
COC(=O)Cc1cc(C2CCN(Cc3nc4ccccc4[nH]3)CC2)n[nH]1	i
Cc1ccc(S(=O)(=O)N(Cc2nc3nc(C)c(Cl)c(C)n3n2)c2ccccc2)cc1	i
CCn1c(CNS(=O)(=O)c2ccc(CC(C)C)cc2)nc2cccnc21	i
CC(C)n1cnc2nc(CSc3ccccc3NC(=O)c3cccc(F)c3)cc(=O)n21	+
Cc1c(Cl)cccc1NCc1cc(=O)n2[nH]c(NCc3ccc(F)cc3)nc2n1	i
COc1cccc(CN2CCCC3(CCN(c4ncccc4C(N)=O)C3)C2=O)c1OC (stereo not given)	i
O=C(NCc1cccc2[nH]ccc12)c1cn(CCCc2ccccc2)nn1	i
COc1ccc(N2C(=O)CCS2(=O)=O)cc1S(=O)(=O)Nc1ccccc1C(C)C	i
COc1ccc(NC(=O)c2cc(-c3ccc(OC)c(S(N)(=O)=O)c3)n[nH]2)c(OC)c1	i
CC(C)(C)NC(=O)COc1ccc(C2CC(=O)Nc3[nH]ncc32)cc1 (stereo not given)	i
CCCCCN(C)C(=O)c1[nH]cnc1C(=O)NCc1ccccc1	i
CCn1c(CNS(=O)(=O)c2cccc(OC)c2)nc2cccnc21	i
Cc1ccc(NC(=O)C2CCCCC2)c(NC(=O)c2cc(C)[nH]n2)c1	i
Cc1cccc(CN2CCCN(CC(=O)Nc3ccccc3)S2(=O)=O)c1	i
CCC(=O)Nc1ccccc1-c1nnc(SC(C)C(=O)Nc2cc(OC)cc(OC)c2)[nH]c1=O (stereo not given)	i
CCc1cc(Sc2ccc(NC(=O)Nc3ccc(Cl)cc3)cc2)n2nc(C)nc2n1	i
Cc1nc2nc(C3CC3)[nH]n2c(=O)c1NC(=O)Nc1ccc(Cl)cc1	i
Cc1ccc(OCC(=O)Nc2cc(Cl)ccc2OCc2cc(=O)n3oc(C)cc3n2)cc1	i
Cc1ccc(NC(=O)Cc2csc(NC(=O)Nc3cccc(Cl)c3)n2)c(C)c1	i
COC(=O)C(c1cccc(C)c1)n1ccnc1-c1ccccc1C(=O)O (stereo not given)	i
Cc1ccc(NCc2cc(=O)n3[nH]c(NCc4ccc(F)cc4)nc3n2)cc1Cl	i
SMILES	FECH inh
Cc1ccc(N2C(=O)CCS2(=O)=O)cc1S(=O)(=O)Nc1ccc(C(F)(F)F)cc1	i
CCc1c(C)nc2ncnn2c1Sc1ccccc1NC(=O)Nc1cccc(Cl)c1	i
COc1ccc(-c2ncc3c(=O)n(Cc4cccnc4)c(=O)n(C)c3n2)cc1	+
O=c1c(Nc2ccc(Cl)cc2)c(-c2ccc3c(c2)CCCC3)c1=O	i
COc1cc2c(cc1C1CC(=O)Nc3cc4[nH]ncc4cc31)OCCCO2 (stereo not given)	i
Cc1cc(N2CCCCC2C)n2nc(-c3cccnc3)nc2n1 (stereo not given)	i
CCc1c(C)nc2ncnn2c1Sc1ccccc1NC(=O)c1ccc(OC)cc1	i
COc1ccc(N2C(=O)N(CC(=O)NCCc3ccccc3)c3ccccc3S2(=O)=O)cc1OC	i
CC(C)CC1(CO)CCCN(C(=O)c2cccc(C#CC(C)(C)O)c2)C1 (stereo not given)	+
Cc1ccsc1-c1nc(COc2ccc(-n3cncn3)cc2)c(C)o1	i
O=C(NC1CCCC1)c1nc[nH]c1C(=O)NC1CC1	i
CCc1cc(Sc2ccc(NC(=O)Nc3ccc(Cl)cc3)cc2)n2ncnc2n1	+
O=C(NCCN1N=C(c2ccccc2)CCC1=O)c1cccc2ccnn12	+
Cc1cccc(N2CCN(c3ncc(NS(=O)(=O)c4cc(F)ccc4C)cc3C(=O)O)CC2C)c1 (stereo not given)	+
CCn1cnnc1CN(C)Cc1nc(-c2cc(OC)ccc2F)oc1C	i
CCC(=O)Nc1ccc(OCC(=O)NCc2cccc(C)c2C)cc1	i
Cc1cc(C)c(NC(=O)CN2CCN(Cc3ccccc3C)S2(=O)=O)c(C)c1	i
Cc1ccn2c(=O)cc(COc3cccc(NC(=O)c4ccco4)c3)nc2c1	+
Cc1cc(C)c(NC(=O)CN2CCCN(Cc3ccccc3)S2(=O)=O)c(C)c1	i
NS(=O)(=O)c1ccc(NC(=O)c2ccc(-c3nc(-c4ccccc4)no3)cc2)cc1	i
CCN1C(=O)C2CCCCN2c2ccc(C(=O)NCc3ccccc3)cc21 (stereo not given)	i
Cc1nnnn1-c1ccc(Cc2n[nH]c(Cc3ccccc3)n2)cc1	+
CN1CC2(CCN(C(=O)c3ccc(OC(F)F)cc3)CC2)CC1C(=O)O (stereo not given)	i
CSc1nccc(N2CCC3(CCCN(Cc4ccc(F)cc4)C3)C2)n1 (stereo not given)	i
CCOC(=O)C1CCN(S(=O)(=O)c2cc(N3C(=O)CCS3(=O)=O)ccc2C)CC1	i
SMILES	FECH inh
O=C(CN1c2ccc(Br)cc2-c2ccccc2S1(=O)=O)NCCN1CCOCC1	i
CC1CCN(C(=O)c2ccc3c(c2)N(C)C(=O)C2CCCCN32)CC1 (stereo not given)	i
CNS(=O)(=O)c1ccc(-c2nccn2CCc2ccco2)cc1	i
COc1ccc(-c2cc(N3CCN(C(=O)NC4CCCCC4)CC3)ncn2)cc1	i
Cc1ccccc1OCC(=O)Nc1ccccc1Sc1c(C)c(C)nc2ncnn12	+
CCN1C(SCC(=O)N2CCCC2)=NS(=O)(=O)c2ccccc21	+
O=C(NCCc1cn2ccsc2n1)c1cn(-c2ccccc2)nn1	i
Cc1ccc(C2=CC(c3c(F)cccc3Cl)n3nc(NC(=O)c4cccnc4)nc3N2)cc1 (stereo not given)	i
CCc1cc(Sc2ccc(NS(=O)(=O)c3ccc(F)cc3)cc2)n2ncnc2n1	i
COc1ccc(Cl)cc1NC(=O)C1CC(=O)NC(Nc2ccc(C)cc2)=N1 (stereo not given)	i
O=C1N(CCc2ccccc2)CCCC1(O)CNCc1cccc(F)c1F (stereo not given)	i
CCOC(=O)c1c(NC(=O)c2cccs2)sc2c1CCN(C(C)C)C2	i
C=CCn1cc(CN[C@H](C)c2cccc(OC)c2)c(C)n1	+
CC(CO)NCCC(=O)Nc1ccc(N(C)C)cc1 (stereo not given)	i
Cc1cccc(N(Cc2nc3nc(C)cc(C)n3n2)C(=O)CC(C)C)c1	i
COc1ccc(C(=O)N(Cc2nc3nc(C)cc(C)n3n2)c2cccc(C)c2)cc1	+
COc1ccc(Cl)cc1NCc1nc2nc3c(c(=O)n2[nH]1)CCC3	i
CCCc1c(C)nc2ncnn2c1Sc1ccc(NC(=O)c2ccc(F)cc2)cc1	i
COc1ccc(N2C(=O)CCS2(=O)=O)cc1S(=O)(=O)NCC(C)C	i
